Records with an inconclusive call do not appear. Active and inactive are the calls of the source. Calls come from the whole dose curve; as a rule, active = well fitted inhibition curve with a large enough effect in the repeat runs; inconclusive = weak or mixed curves, or effect the other way; inactive = no such curve, though single readings can be large or run the other way.
Target: Androgen receptor (Homo sapiens) (UniProt P10275)
Test: qHTS assay to identify small molecule antagonists of the androgen receptor (AR) signaling pathway using the MDA cell line (AID 743042; note: nearly all actives have a fitted effect of over 55% in size)
Conditions: MDA-kb2 AR-luc, MMTV luciferase, R1881 antagonist, 16 h; series mostly up to 70.3 µM; activity change, negative = inhibition: at the top concentration
Outline: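 Antagonist mode: compounds plus R1881 agonist added to MDA-kb2 AR-luc cells, incubated 16 h at 37C. Luciferase reporter luminescence quantified, with multiplexed CellTiter-Fluor readout for cell viability.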
% is set by controls: 0 for no effect and ±100 for the full control effect.

Androgen receptor (Homo sapiens), sequence (P10275 whole entry, looked up): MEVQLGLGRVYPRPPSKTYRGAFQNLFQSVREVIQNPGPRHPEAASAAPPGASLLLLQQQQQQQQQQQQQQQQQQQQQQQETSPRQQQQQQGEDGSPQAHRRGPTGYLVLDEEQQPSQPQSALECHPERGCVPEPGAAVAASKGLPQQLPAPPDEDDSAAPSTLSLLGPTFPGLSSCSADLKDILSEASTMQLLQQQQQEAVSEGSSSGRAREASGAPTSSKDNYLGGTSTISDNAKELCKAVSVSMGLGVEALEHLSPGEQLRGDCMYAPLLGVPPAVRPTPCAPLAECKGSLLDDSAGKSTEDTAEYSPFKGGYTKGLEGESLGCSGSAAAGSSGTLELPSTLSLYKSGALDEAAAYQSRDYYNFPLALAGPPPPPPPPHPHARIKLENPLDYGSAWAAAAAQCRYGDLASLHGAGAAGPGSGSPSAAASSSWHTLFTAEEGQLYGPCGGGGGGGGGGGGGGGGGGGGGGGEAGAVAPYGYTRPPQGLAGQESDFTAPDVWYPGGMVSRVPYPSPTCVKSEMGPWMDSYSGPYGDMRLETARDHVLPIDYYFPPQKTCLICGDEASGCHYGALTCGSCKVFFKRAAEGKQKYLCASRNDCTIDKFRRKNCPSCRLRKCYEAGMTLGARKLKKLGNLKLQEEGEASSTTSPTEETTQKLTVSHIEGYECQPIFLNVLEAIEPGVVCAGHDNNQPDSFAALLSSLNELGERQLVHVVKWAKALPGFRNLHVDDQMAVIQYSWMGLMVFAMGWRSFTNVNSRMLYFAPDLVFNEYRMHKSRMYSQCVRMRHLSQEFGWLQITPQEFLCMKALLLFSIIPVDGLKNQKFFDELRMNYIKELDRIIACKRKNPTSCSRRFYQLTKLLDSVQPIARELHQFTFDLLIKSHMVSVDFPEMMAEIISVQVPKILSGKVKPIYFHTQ

Compound | activity change, negative = inhibition
CCn1ccnc1CC1COc2ccccc2O1 (stereo not given) | 10% (inactive)
CC(C)(CC(=O)O)C(=O)O | -2.71% (inactive)
COC(=O)[C@@H](N)Cc1ccc(O)c(O)c1 | -14% (inactive)
CCSC(=O)N(CC(C)C)CC(C)C | 4.12% (inactive)
CC(=O)OCC(CCn1cnc2cnc(N)nc21)COC(C)=O | -3.69% (inactive)
CN1CC(=O)NC1=N | -4.85% (inactive)
N=C(N)c1ccc2cc(OC(=O)c3ccc(N=C(N)N)cc3)ccc2c1 | -37.8% (inactive)
NS(=O)(=O)c1ccc(C(=O)O)cc1 | -0.174% (inactive)
CC(=O)Nc1ccc(S(N)(=O)=O)cc1 | 5.76% (inactive)
CCN1CCC[C@H]1CNC(=O)c1cc(S(N)(=O)=O)ccc1OC | 0.874% (inactive)
